This passage reports outcome and AC50 results from PubChem BioAssay (EPA / NIEHS).

Test [1] concerns the target Ratio of Nucleoli Translocation and Cytoplasm, AR (gene 367) (UniProt P10275). The test is described as follows: UPITT_HCI_U2OS_AR_TIF2_Nucleoli_Cytoplasm_Ratio_Antagonist: University of Pittsburgh U2OS Androgen Receptor-Transcriptional Intermediary Factor 2 (AR-TIF2) Antagonism High Content Imaging Assay for Ratio of Nucleoli Translocation and Cytoplasm (AID 2283999; active means hit-call score of the fitted dose curve at least 0.9, where 1 is the maximum;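 further: antagonists lower the DHT-driven ratio of nucleolar to cytoplasmic red signal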). In short, it runs like this: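 High-content imaging quantifies the red nucleolar:cytoplasmic fluorescence ratio in U2OS cells with AR-RFP and TIF2-GFP. Final concentrations are 20 uM (screen) or 0.195–50 uM (dose response), analysed against DHT as baseline.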

Test [2] has the same target. Description: UPITT_HCI_U2OS_AR_TIF2_Nucleoli_Cytoplasm_Ratio_Agonist: University of Pittsburgh U2OS Androgen Receptor-Transcriptional Intermediary Factor 2 (AR-TIF2) Agonism High Content Imaging Assay for Ratio of Nucleoli Translocation and Cytoplasm (AID 2284000; active means hit-call score of the fitted dose curve at least 0.9, where 1 is the maximum;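 further: hits raise the red nucleolar to cytoplasm ratio above vehicle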). In short, it runs like this:
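Read-out first: nucleolar-to-cytoplasm ratio of red (AR-RFP) signal, quantified by high-content imaging in U2OS cells co-expressing TIF2-GFP. Activity is scored as signal increase over DMSO. Single-point screening used 20 uM final (0.2% DMSO).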

Test [3] in a line: CCTE_Shafer_MEA_acute_spike_number: CCTE's Neural Acute Assay for Total Number of Spikes, Shafer Lab (AID 2284008). In short, it runs like this: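 Rat cortical cultures, DIV 13/15, 37 C. 40 min baseline rec, cpd 0.03-40 uM, 40 min post-dose rec. Band-pass 300-5000 Hz, spike threshold 8x rms; % change in spike count per well, DMSO neg ctrl, loss-of-signal fit.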
Test [4] in a line: CCTE_Shafer_MEA_acute_firing_rate_mean: CCTE's Neural Acute Assay for Mean Firing Rate, Shafer Lab (AID 2284009).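 Further: analyzed for loss of signal so actives lower firing rate relative to DMSO.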 In short, it runs like this:
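Percent change in well-mean firing rate was derived from extracellular spikes detected at 8x rms noise (300-5000 Hz band-pass) before and after a 40-min compound exposure. Cultures were primary rat cortical neurons, tested at 0.03-40 uM.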

Test [5] is described as follows: CCTE_Shafer_MEA_acute_burst_number: CCTE's Neural Acute Assay for Single-Electrode Bursts, Shafer Lab (AID 2284013). The method, boiled down: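 Spontaneous network activity of primary rat cortical neurons was recorded extracellularly on microelectrode arrays at 37 C, with 40-min periods before and during exposure to 0.03-40 uM compound on DIV 13 or 15.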
Test [6] can be described thus: CCTE_Shafer_MEA_acute_burst_duration_mean: CCTE's Neural Acute Assay for Mean Burst Duration, Shafer Lab (AID 2284014).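 Further: hits are decreases in mean burst duration relative to DMSO controls.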 In short, it runs like this: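 Read-out is the per-well percent change in mean burst duration (first to last spike within a single-electrode burst) between 40-min recordings before and after compound. Cultures were primary rat cortical neurons on MEAs, dosed at 0.03-40 uM on DIV 13 or 15.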

Test [7] can be described thus: CCTE_Shafer_MEA_acute_per_burst_spike_number_mean: CCTE's Neural Acute Assay for Average Number of Spikes Per Burst, Shafer Lab (AID 2284015).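 Further: hits are decreases in mean spikes per burst versus baseline.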 The method, boiled down:
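Primary rat cortical neurons on 48-well MEA plates, treated on DIV 13 or 15 at 0.03-40 uM. Spontaneous activity recorded 40 min before and 40 min after compound at 37 C; percent change in mean spikes per single-electrode burst per well, fitted in the loss direction versus DMSO.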

Test [8] is described as follows: CCTE_Shafer_MEA_acute_interburst_interval_mean: CCTE's Neural Acute Assay for Mean Interburst Interval, Shafer Lab (AID 2284016).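 Further: percent change of mean interburst interval versus each well's own pre-dose baseline; curves fitted for decrease in interburst interval relative to DMSO.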 In short, it runs like this:
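Primary rat cortical neurons on 16-electrode MEA wells were recorded 40 min at baseline on DIV 13 or 15, then 40 min after compound (0.03-40 uM), at 37 C. Value is percent change in mean interburst interval per well, DMSO as negative control.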

Test [9] can be described thus: CCTE_Harrill_HTTr_Viability_MCF7: CCTE's 6-hour Cell Viability Assessment for the High-Throughput Transcriptomics (HTTr) Platform, in MCF-7 cells cultured in DMEM + 10% fetal bovine serum, Harrill Lab (AID 2284010). The method, boiled down:
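Viability measured through PI dye exclusion by high-content imaging at 6 h post-dosing.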

Test [10] in a line: CCTE_Harrill_HTTr_Apoptosis_MCF7: CCTE's 6-hour Apoptosis Assessment for the High-Throughput Transcriptomics (HTTr) Platform, in MCF-7 cells cultured in DMEM + 10% fetal bovine serum, Harrill Lab (AID 2284011). In short, it runs like this: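 Read-out: CellEvent Caspase 3/7 Green signal by high content imaging, gain-of-signal indicating apoptosis. MCF-7 cells, DMEM + 10% FBS, eight-point dilution series, 6 h exposure. Curves fitted bidirectionally relative to DMSO negative control.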

Test [11] in a line: CCTE_Harrill_HTTr_CellCount_MCF7: CCTE's Cell Proliferation Assessment for the High-Throughput Transcriptomics (HTTr) Platform, Harrill Lab (AID 2284012; active means hit-call score of the fitted dose curve at least 0.9, where 1 is the maximum;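 further: count of Hoechst-stained nuclei per well by high-content imaging in MCF-7 cells; cells exposed to compound for six hours; intended direction is loss of nuclei count meaning fewer cells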). The method, boiled down:
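Nuclei counting (Hoechst, high content imaging) in MCF-7 after a 6 h treatment at eight concentrations. Activity fitted bidirectionally, DMSO as negative control.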

The nature of test [12]: CCTE_Simmons_MITO_inhib_resp_rate: CCTE's HepG2 Seahorse XF Respirometric Screening Assay at Inhibited Respiratory State [full ETC block], Simmons Lab (AID 2284006). Particulars: actives raise or lower the signal. In short, it runs like this:
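Inhibited respiration was taken as HepG2 oxygen consumption after rotenone/antimycin A, which followed test-compound and FCCP injections. Chemicals were tested at seven final concentrations from 125 nM to 100 uM. Activity was fitted bidirectionally relative to DMSO.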

Test [13] can be described thus: CCTE_Simmons_MITO_viability: CellTiter-Glo Viability Assessment for CCTE's HepG2 Seahorse XF Respirometric Screening Assay [post-hoc], Simmons Lab (AID 2284007; active means hit-call score of the fitted dose curve at least 0.9, where 1 is the maximum). In short, it runs like this:
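HepG2 cells; test chemical 7 conc. (125 nM–100 uM final) × 90 min; then luminescent ATP detection. DMSO vehicle. Positive control dichlone, 8 conc. from 10 nM to 100 uM final. Loss-of-signal endpoint.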
Background: In ATP-based viability assays light output follows the ATP content of the culture.

Test [14] in a line: CCTE_Harrill_HTTr_Viability_PRF_DMEM_24hr: (Pilot) CCTE's 24-hour Cell Viability Assessment for the High-Throughput Transcriptomics (HTTr) Platform, in MCF-7 cells cultured in phenol red-free DMEM + 10% charcoal-stripped fetal bovine serum, Harrill Lab (AID 2283980). In short, it runs like this: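 MCF-7 cells in phenol red-free DMEM with 10% charcoal-stripped FBS, eight-point dilution series, 24 h exposure. Membrane integrity by propidium iodide exclusion with high content imaging; bidirectional fit vs DMSO.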

Test [15] can be described thus: CCTE_Harrill_HTTr_Apoptosis_DMEM_6hr: (Pilot) CCTE's 6-hour Apoptosis Assessment for the High-Throughput Transcriptomics (HTTr) Platform, in MCF-7 cells cultured in DMEM + 10% fetal bovine serum, Harrill Lab (AID 2283981). The method, boiled down: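 Caspase-3/7 activation read by high content imaging with CellEvent Caspase 3/7 Green in MCF-7 cells (DMEM + 10% FBS), 6 h after dosing; eight-point dilution series. Bidirectional fitting relative to DMSO baseline.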

Test [16] can be described thus: CCTE_Harrill_HTTr_Apoptosis_DMEM_12hr: (Pilot) CCTE's 12-hour Apoptosis Assessment for the High-Throughput Transcriptomics (HTTr) Platform, in MCF-7 cells cultured in DMEM + 10% fetal bovine serum, Harrill Lab (AID 2283982). In short, it runs like this:
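MCF-7 cells in DMEM + 10% FBS, exposed 12 h to an eight-point dilution series; caspase-3/7 activation imaged with CellEvent Green. Bidirectional fit versus DMSO.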

Test [17] can be described thus: CCTE_Harrill_HTTr_Apoptosis_DMEM_24hr: (Pilot) CCTE's 24-hour Apoptosis Assessment for the High-Throughput Transcriptomics (HTTr) Platform, in MCF-7 cells cultured in DMEM + 10% fetal bovine serum, Harrill Lab (AID 2283983). The method, boiled down:
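MCF-7 cells in DMEM + 10% FBS, eight-point dilution series, 24 h exposure. Caspase-3/7 activation imaged by high-content imaging with CellEvent Caspase 3/7 Green. Bidirectional curve fitting against DMSO baseline.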

Test [18] is described as follows: CCTE_Harrill_HTTr_Apoptosis_PRF_DMEM_6hr: (Pilot) CCTE's 6-hour Apoptosis Assessment for the High-Throughput Transcriptomics (HTTr) Platform, in MCF-7 cells cultured phenol red-free DMEM + 10% charcoal-stripped fetal bovine serum, Harrill Lab (AID 2283984). The method, boiled down: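 MCF-7 cells in phenol red-free DMEM + 10% charcoal-stripped FBS, eight-point dilution series, 6 h exposure. Caspase-3/7 activation imaged by high-content imaging with CellEvent Caspase 3/7 Green; bidirectional fit versus DMSO baseline.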

Test [19] in a line: CCTE_Harrill_HTTr_Apoptosis_PRF_DMEM_24hr: (Pilot) CCTE's 24-hour Apoptosis Assessment for the High-Throughput Transcriptomics (HTTr) Platform, in MCF-7 cells cultured in phenol red-free DMEM + 10% charcoal-stripped fetal bovine serum, Harrill Lab (AID 2283986). The method, boiled down: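 MCF-7 cells in phenol red-free DMEM with 10% charcoal-stripped FBS, exposed 24 h across an eight-point dilution series. Caspase-3/7 activation imaged with CellEvent Green by high content imaging; bidirectional fitting against DMSO.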

Results filed as inconclusive are left out. Active and inactive are the calls of the source. How the source made its calls, unless noted: active means hit-call score of the fitted dose curve at least 0.9, where 1 is the maximum; inactive means score below 0.9.

Chain of Ratio of Nucleoli Translocation and Cytoplasm, AR (gene 367) (P10275 whole entry, looked up): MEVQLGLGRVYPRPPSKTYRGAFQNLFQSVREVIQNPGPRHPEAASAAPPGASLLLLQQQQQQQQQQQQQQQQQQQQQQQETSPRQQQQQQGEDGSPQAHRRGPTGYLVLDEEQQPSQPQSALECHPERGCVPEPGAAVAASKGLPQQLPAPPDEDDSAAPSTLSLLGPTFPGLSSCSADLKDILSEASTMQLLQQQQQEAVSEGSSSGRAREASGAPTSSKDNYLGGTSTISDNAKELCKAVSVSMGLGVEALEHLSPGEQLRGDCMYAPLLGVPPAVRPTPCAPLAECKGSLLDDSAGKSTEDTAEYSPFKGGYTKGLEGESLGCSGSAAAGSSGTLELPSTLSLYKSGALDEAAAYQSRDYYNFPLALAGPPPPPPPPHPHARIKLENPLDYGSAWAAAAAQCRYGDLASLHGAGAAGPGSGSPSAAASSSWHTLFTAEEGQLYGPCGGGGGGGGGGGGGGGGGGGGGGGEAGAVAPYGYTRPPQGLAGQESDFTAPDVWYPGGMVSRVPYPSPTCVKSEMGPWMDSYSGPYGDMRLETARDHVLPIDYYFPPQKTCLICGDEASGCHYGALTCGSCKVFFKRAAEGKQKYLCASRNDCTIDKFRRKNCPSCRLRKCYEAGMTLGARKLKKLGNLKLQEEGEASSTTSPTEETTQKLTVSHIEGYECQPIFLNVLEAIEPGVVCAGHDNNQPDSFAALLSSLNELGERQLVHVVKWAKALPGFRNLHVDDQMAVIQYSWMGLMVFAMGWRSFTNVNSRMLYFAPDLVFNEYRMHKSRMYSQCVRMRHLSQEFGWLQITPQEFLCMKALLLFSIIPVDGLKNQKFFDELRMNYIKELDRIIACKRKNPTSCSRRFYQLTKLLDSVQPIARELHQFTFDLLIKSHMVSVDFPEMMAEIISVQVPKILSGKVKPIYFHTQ

For `O=C(c1ccccc1)C1CCCCC1`, the result in test [1], in [2], in test [3], in test [4], in test [5] and in test [6] was inactive. Moreover, the outcome in test [7] and in [8] was inactive.
Turning to `CCOC(=O)COc1cc(-n2ncc(C(F)(F)F)c(C)c2=O)c(F)cc1Cl`, the outcome in test [2], in test [9], in test [10] and in [11] was inactive.
With `CCOC(=O)NCCOc1ccc(Oc2ccccc2)cc1`, the call in test [12], in test [13], in test [9] and in test [10] was inactive.
Take `C[C@]12CC[C@@H]3c4ccc(O)cc4C[C@@H](CCCCCCCCCS(=O)CCCC(F)(F)C(F)(F)F)[C@H]3[C@@H]1CC[C@@H]2O` (stereo not given in full): the outcome in test [14], in [15], in test [16], in test [17], in test [18] and in [19] was inactive. The outcome in test [2], in test [9] and in test [10] was inactive.
Regarding `COC(=O)CSc1cc(N=c2sc(=O)n3n2CCCC3)c(F)cc1Cl`, the result in [1], in test [2], in test [9] and in test [10] was inactive.
With `CSC(=O)c1cccc2nnsc12`, the result in test [1], in [2], in test [3], in test [4], in [9] and in [10] was inactive. Besides, the outcome in [5], in [6], in test [7] and in test [8] was inactive.
Turning to `N[C@@H](Cc1cc(I)c(Oc2ccc(O)c(I)c2)c(I)c1)C(=O)O`, the result in test [14], in [15], in test [16], in test [17], in [18] and in test [19] was inactive. In addition, the call in [12], in test [9] and in [10] was inactive.
Regarding `CCSC(=O)N(CC(C)C)CC(C)C`, the outcome in test [1], in test [2], in test [9] and in [10] was inactive.
As to `CCCN(CCC)C(=O)SCC`, the result in test [2], in test [9], in test [10] and in test [11] was inactive.
With `CC1(C)C(C=C(Cl)Cl)C1C(=O)OCc1cccc(Oc2ccccc2)c1` (stereo not given), the result in [1], in test [2], in test [3], in test [4], in [9] and in test [10] was inactive. In addition, the call in [5], in test [6] and in test [8] was inactive.
In general, AC50 refers to the concentration giving half of the maximal activity seen. Regarding `O=C(c1ccc(O)cc1O)c1ccc(O)cc1O`, the half-maximal activity concentration (AC50) in test [1] was 2350 nM (active). Besides, the outcome in [2], in test [12], in test [13], in test [3], in [4] and in test [9] was inactive. Moreover, the outcome in test [10], in test [5], in test [6], in test [7] and in [8] was inactive.
For the compound `CCCCOCCOCCOCc1cc2c(cc1CCC)OCO2`, the result in test [1], in test [2], in [9] and in [10] was inactive.
Turning to `CC(=O)S[C@@H]1CC2=CC(=O)CC[C@]2(C)[C@H]2CC[C@@]3(C)[C@@H](CC[C@@]34CCC(=O)O4)[C@H]12`, the outcome in test [1], in [9], in test [10] and in test [11] was inactive.
